Screening data (PubChem)
This is a sample that favours compounds with a hit; in the whole collection about 12% have one here.
G9a block: blocks human histone lysine methyltransferase G9a | G9a H3K9 monomethylation, AlphaScreen, 2 h | Q96KQ7 | AID 504332 | Potency, µM (doses to about 102 µM), for inactives: at the top dose activity, negative = inhibition, usual class: inhibitors | 350,000 tested, 8.8% active; further: on the % scale 0 is the no-effect control and ±100 the full control effect; nearly all actives have a fitted effect of over 75% in size
Target sequence (Q96KQ7 913-1193 limits assumed): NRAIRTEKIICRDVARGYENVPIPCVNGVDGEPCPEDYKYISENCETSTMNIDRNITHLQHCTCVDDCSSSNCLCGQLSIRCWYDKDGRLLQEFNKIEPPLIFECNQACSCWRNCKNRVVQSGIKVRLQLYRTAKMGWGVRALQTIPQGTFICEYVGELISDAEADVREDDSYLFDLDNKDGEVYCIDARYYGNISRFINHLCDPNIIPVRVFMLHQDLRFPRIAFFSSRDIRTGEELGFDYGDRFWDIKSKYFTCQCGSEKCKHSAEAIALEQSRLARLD
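G9a (20 nM) preincubated 15 min RT with compounds, then 500 nM biotinylated H3K9 peptide and 20 uM SAM added; 2 h RT reaction. Monomethyl-H3K9 product detected by AlphaScreen with anti-H3K9me1 antibody, streptavidin donor and anti-rabbit IgG acceptor beads.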
JMJD2A Tudor inh: blocks the human JMJD2A Tudor domain. AID 504339. 390,000 tested, 4.4% active. AlphaScreen JMJD2A-Tudor / H3K4me3 peptide binding. Potency, µM (series often up to 114 µM), inactives show top-dose activity change, negative = inhibition, hits mostly inhibitors. O75164; further: on the % scale 0 is the no-effect control and ±100 the full control effect; nearly all actives have a fitted effect of over 50% in size
Sfp inh: Sfp phosphopantetheinyl transferase inhibition; Q9F4F7; Biochemical Sfp PPTase activity, qHTS; Potency, µM, for the others: largest response in the series, negative = inhibition, hits mostly inhibitors; 310,000 tested, 3.5% active; AID 1490;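 further: the enzyme is Sfp with the accession as filed and its product quenches rhodamine fluorescence; 0% = enzyme reaction without inhibitor and -100% = no enzyme wells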
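Compounds were incubated with enzyme (final 15 nM) for 15 min at room temperature before substrate addition started the reaction. Fluorescence at 525 nm excitation, 598 nm emission was recorded immediately and after 30 minutes.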
HP1b chromo inh: HP1-beta chromodomain-methylated histone interaction inhibition. AID 540317. 390,000 tested, 0.56% active. Potency, µM (series often up to 114 µM), inactives show top-dose activity change, negative = inhibition, most hits filed as inhibitors. AlphaScreen HP1-beta / biotin-H3K9me3 peptide binding; further: nearly all actives have a fitted effect of over 70% in size
Target sequence (P83916 whole entry, looked up): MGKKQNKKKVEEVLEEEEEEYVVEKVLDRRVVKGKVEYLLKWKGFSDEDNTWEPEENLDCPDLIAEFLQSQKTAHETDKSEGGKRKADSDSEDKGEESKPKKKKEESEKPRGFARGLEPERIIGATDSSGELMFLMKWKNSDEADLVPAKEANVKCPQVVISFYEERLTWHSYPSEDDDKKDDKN
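HP1-beta protein (50 nM final) preincubated 30 min at room temperature with biotinylated H3(1-18)K9me3 peptide (50 nM) in PBS pH 7.4, 0.01% Tween-20, then compound added for 30 min. AlphaScreen streptavidin donor/nickel chelate acceptor beads (10 ug/mL final), 30 min dark, luminescence read.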
BAZ2B inh: inhibitors of human BAZ2B bromodomain. AlphaScreen BAZ2B-H3K14Ac peptide displacement. 360,000 tested, 4.4% active. Q9UIF8. Potency, µM (top dose mostly 114 µM), for inactives: at the highest dose activity change, negative = inhibition, most hits filed as inhibitors; further: on the % scale 0 is the no-effect control and ±100 the full control effect; nearly all actives have a fitted effect of over 60% in size
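BAZ2B (50 nM) with biotin-H3(5-23)K14Ac peptide (50 nM) in PBS pH 7.4, 0.01% Tween-20, preformed 30 min, then compound 30 min at room temperature; top concentration 110uM. AlphaScreen streptavidin donor/nickel chelate acceptor beads (10 ug/mL final), 20 min dark, signal read.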
PLK1 PBD block: blocks phosphopeptide binding to human PLK1 polo-box domain | P53350 | Plk1 PBD binding of FITC phosphopeptide, fluorescence polarization | Potency, µM, without a hit: max response, negative = inhibition, most hits filed as inhibitors | 360,000 tested, 2.8% active | AID 720504; further: series mostly up to about 57 µM; on the % scale 0 is the no-effect control and ±100 the full control effect; nearly all actives have a fitted effect of over 65% in size
Starred values were filed as active, the others as inactive; ? = inconclusive; . = no result shown; ! = a repeat was not active; [ ] = another dose, or the depositor's remark. The call rests on the fitted dose curve; in most records, active means well fitted curve in the direction sought with a large enough effect; inconclusive means small, poorly fitted or top-dose-only effect, or another doubt; inactive means no such curve, though single readings can be large; an effect the other way counts as inactive or inconclusive. Potency means the concentration at half of the fitted maximal effect.

SMILES | G9a block | JMJD2A Tudor inh | Sfp inh | HP1b chromo inh | BAZ2B inh | PLK1 PBD block
Cc1cc(=O)oc2c(CN3CCCC3)c(O)ccc12 | 0% | 4% | 19% | 21% | 1% | 3%
Cc1nc2ccccc2n1/C(=N\S(=O)(=O)c1ccccc1)c1ccccc1 | 50µM* | -11% | 18% | 34% | 1% | -2%
Cc1ccc(S(=O)(=O)Cc2ccc(C(=O)O)o2)cc1 | 13µM* | 45µM* | -3% | -68% | 50µM* | 19µM*
Cc1nnc2n(c1=O)N=C(c1ccc(Cl)cc1)CS2 | 71µM* | -10% | ? | 10% | -5% | ?
COc1ccc(-c2cc3c(nn2)-c2ccccc2C3=O)cc1 | -5% | 22µM* | 11% | -8% | -14% | 24µM*
COc1ccc(CN2CCN(c3ccccc3OC)CC2)c(OC)c1 | -9%[0.501 µM] | 20µM* | -16% | -33% | ? | -2%
COc1ccc(N2CCN(C(=O)CCCOc3cc(=O)n(C)c4ccccc34)CC2)cc1 | 79µM* | ? | -5% | -6% | ? | -2%
O=C(c1cccc(F)c1)N1CCC2(CC1)CCN(c1ccncc1)CC2 | 0%[12.7 µM] | . | 25% | . | . | .
COc1cccc(/C=N/N2CCN(c3ccncc3S(=O)(=O)N3CCCCC3)CC2)c1 | 50µM* | ? | -15% | ? | 40µM* | -2%
CCOC(=O)c1c(C)[nH]c(O)c1C=Nc1ccc(C(F)(F)F)cc1 | 45µM* | ? | -9% | -8% | -9% | -15%
Clc1ccc(C=NN2CCCCCC2)cc1Cl | . | ? | . | 17% | . | 4%
CCN(CC)c1ccc(/C=N/N2CCN(Cc3ccccc3Cl)CC2)cc1 | 8.9µM* | 18µM* | -8% | ? | 7.1µM* | -18%
Cc1ccccc1C(=O)OCC(=O)N(C)c1c(N)n(Cc2ccccc2)c(=O)[nH]c1=O | 9%[0.501 µM] | -5% | . | 26% | 0% | -1%
CS(=O)(=O)N1CCC2(CC1)CN(c1ccccc1)C2 | 7%[12.7 µM] | . | 7% | . | . | .
COc1ccc(C(=O)Nc2ccccc2C(=O)NC(Cc2ccc(O)cc2)C(=O)NNC(=O)c2ccccc2)cc1 (stereo not given) | 21%[59 µM] | -14% | ? | 32% | -30% | -15%
O=C(Nc1ccc2ccccc2c1)C(=O)C1C(=O)Nc2ccccc21 (stereo not given) | . | . | -12% | . | -2% | .
CCOC(=O)CNC(=O)COc1coc(CN2CCN(Cc3ccccc3)CC2)cc1=O | 19%[0.501 µM] | 21% | 9% | 54% | 2% | 7%
COC(=O)CNC(c1ccccc1)c1cc(Br)ccc1NC(=O)CNC(=O)OCc1ccccc1 (stereo not given) | 5%[59 µM] | -10%[57.1 µM] | 2% | 24% | -12% | -4%
COc1ccccc1N1CCN(/N=C/c2cccc(Cl)c2)CC1 | 18µM* | 50µM* | 0% | -27% | ? | -5%
CCOC(=O)C1=C(C)OC(N)=C(C#N)C1c1cc(OC)c2c(c1)OCO2 (stereo not given) | -4%[59 µM] | -26% | 1% | 27% | 3% | -10%
COc1cccc(S(=O)(=O)NCc2ccc(C(=O)N3CCN(c4ccccc4)CC3)cc2)c1 | 63µM* | -24% | 18% | 15% | -24% | -1%
CC(C)(C)OC(=O)Cc1nnc(-c2nc3ccccc3[nH]2)s1 | . | -32% | . | . | . | .
O=c1oc2ccccc2c(NC2CCCCC2)c1NS(=O)(=O)c1ccc(F)cc1 | -1% | ? | -2% | -22% | -14% | 3.4µM*
CC1(C(=O)NS(=O)(=O)c2ccccc2Cl)CCN1C(=O)CC1CCCC1 (stereo not given) | . | . | . | . | . | -4%
